T1: FBXL12, Q9NXK8
T1 chain: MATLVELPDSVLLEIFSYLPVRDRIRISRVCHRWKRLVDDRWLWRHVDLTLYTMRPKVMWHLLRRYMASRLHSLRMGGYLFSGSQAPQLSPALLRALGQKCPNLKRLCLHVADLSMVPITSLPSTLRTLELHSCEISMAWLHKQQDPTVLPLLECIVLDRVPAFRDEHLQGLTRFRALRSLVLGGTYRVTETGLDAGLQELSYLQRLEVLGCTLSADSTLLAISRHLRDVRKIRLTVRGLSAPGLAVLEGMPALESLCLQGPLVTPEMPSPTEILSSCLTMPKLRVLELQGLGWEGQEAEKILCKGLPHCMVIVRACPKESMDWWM

B1: FBXL12_hotspot_95_102 (protein)
chain: QRKVVVVYRHTVTPENLEQALAGLRRAKEIVEGLKAAGVEVYAVVAVSAETEEQRAQLEAEAEKVAKAADYALVEILLGATPEEVEERAEEMLEEVLKKI
B2: FBXL12_hotspot_9_110 (protein)
chain: SSILVIAHVTTRETADTTLATARAVTTGLAAHHDRVDVLIVVSDPEHADEMAALAEATAAELEAEHPNVRAEVVRAPDEAAGRAAIEAREAEFLAAAAEE
B3: FBXL12_hotspot_82_99 (protein)
chain: SIAIIGLVNRPPETAVASLRNTADTIITLVEGAREAGVEVVRAVLVVHADPETRAEAERLRPRLEAAGVEVHLEATSAAADARAEAIRAAIEARFAAEDA
B4: FBXL12_hotspot_9_113 (protein)
chain: RILVLSAFAETKEEAEEKLARIREWARAAAAAGWDVIIVVAASTEEVAEYARRLLEELEAELRAAYPDVRVRVDVRLTREEAEETKARLLAEALEEEDRR
B5: FBXL12_hotspot_9_120 (protein)
chain: RIVVIHEFLESLEDVGPRLTRAVDIAETAADAGWKVILVFSAASPEVAAAARRYLAEELGERVAALEARGAVIRVAESREEAERIKRELLEEALREEDEA
B6: FBXL12_hotspot_81_97 (protein)
chain: KELDIVLSQQVQPGDTVEQVRAGLQYQVDLVEAAKAAGVKIRSITVRFSIDTSAFSPEEIEAILAAVEEARARIEALAKEAGAKLIDESAAAIAAVRAAL
B7: FBXL12_hotspot_9_117 (protein)
chain: KTVIIGVVAATPEAARSTLAVAREIARGLAEAGIKVHVIMAASSEETREEVLAIFREAGAEIQAELADKGVKVRVAETMEEYERLKAEVLEEIDREEEEE
B8: FBXL12_hotspot_9_119 (protein)
chain: KVLVIYERIENPEDVEPAIERAIEYARAAAEAGWKVIVVFSAANPEIAEHTRRLLETRFGEEVAELEARGARIVVRDNEEEAEETKERLLREALEEEDRE
B9: FBXL12_hotspot_9_111 (protein)
chain: SSILVVAHVTTAETADSTLETAEAVTRGLAEHHDEVKVLIVVTDPENADEMAAKAEAVAERLEAEHPNVTATVVRAPDEAAGRAAIEAAEAAFLAEADAA
B10: FBXL12_hotspot_9_114 (protein)
chain: RVLVLSFFAETREEAERELARMEEWARAALAAGWDVLIVVAAATEEVAAHARELLARMEAALRAAYPDRRVRVAVALTREAAAAAKAALLAELLAEADAA
B11: FBXL12_hotspot_95_101 (protein)
chain: MRRVIILVRQAVTAENIESAIQAIERAAAIARGLRAAGVEVKLIVVAHAPDEETRARIEAAVERHRDVIDEFVLEETEEAMEEKAEELLEEALEEIDEAE
B12: FBXL12_hotspot_82_98 (protein)
chain: MISIIGLVNRPPETAVESLRNTAETMIAIVEGARAAGVEVERAVLVVRADPETRAVAEELRPRLEAAGIEVHLKETSEEALATKEAILEEIERRWEEEEE
B13: FBXL12_hotspot_9_106 (protein)
chain: MTILVTAYFEEESTIETTLKYALEIALGLAKAGHKVKVLIGAANEELLKKAKEILETKLKEIVEELKKLGVEIILVDSKEEYEKKKEELLKEAEEEEKEA
B14: FBXL12_hotspot_9_112 (protein)
chain: MTVILGVYAETEEELRRKLERALEYAEAALEAGWEVHIVVGAATPELAEAARRLLEEELGERVAELRARGAVIRVEETFEAARARREEIREEIERRAEEE
B15: FBXL12_hotspot_127_8 (protein)
chain: SDIEVRVSVPTYQSYRYAVAILLEMLKIDVKNGGKNVEKLLEQLKALMEDAAKHLPKEDVLELLDEAIKSLKELKKESPEHKELFDKAIKYLEKLRKEVE
B16: FBXL12_hotspot_9_109 (protein)
chain: RTRVVVGVVTSPETADSTLAMLRAVTSGLSRHDDRVHVLIVVQDPANRDALLARAEAVAAELEAEHPNVRVRVVAAPDEEAAEAARAAFLAEVDAEEAAA
B17: FBXL12_hotspot_109_7 (protein)
chain: MTVIVGGLATRPEHAERTARYVLTITRGLLAAGHRVRVVLAGTEESREILEAAAAELRALGAEVTLVVAETPEEARALYEERLAEAEEELDEEEEEEEEE
B18: FBXL12_hotspot_9_115 (protein)
chain: RTILVVASANTVERVRSTLETALKISIGLAEAGHKVILLIAAATEEVLEKAKELLETELKPLVEKLKELGVEVKEPVLYEEAEPLKEEILEEIDEEEEEE
B19: FBXL12_hotspot_95_100 (protein)
chain: RRVVVVVFRHLVTPESAETVRQGVARFKAIVEGLRAAGVEVVAVLVLSYEDEESRALAEELKAEAAPLLDYAHLAPTREAAEAAYAELKARALAEADRLE
B20: FBXL12_hotspot_9_125 (protein)
chain: RHVIISVTARTEEELREKIDRALDYAEAAAAAGWKVHLIVSGLSPELLAAAKELLATEHAERVAALKAAGAEIHLKETVEEGEALKAEILAEIEEEAERE
B21: FBXL12_hotspot_9_116 (protein)
chain: KTVVVLARALRVETVESTLRTALEIAIGLAKAGVKVHLVIGAADEEVLAKARELLATRLAPLVEEARALGVEVHEPALYEEAEALVEEILEEIDEEEEEE
B22: FBXL12_hotspot_9_103 (protein)
chain: MTVLVVGRATTPESVRTTVRTAVEIAEGLVAAGHEVVLILYAADPEVAEVLRRTVEEEFGERVAALRAAGARVVVAPDLEAGERAKREALEEIERREEEE
B23: FBXL12_hotspot_9_105 (protein)
chain: KHIIVVASAATKEAFLNSSRTALEIAIGLAKAGHKVTVILSYDDPEKFEEWRAALEEELKELLEEAKELGIKIHYAPSPEEKERILEEVLEEHDEEEEEE
B24: FBXL12_hotspot_9_104 (protein)
chain: KHIVIVASASTREAFLNSARTALEIAIGLAKAGHKVTVILHHTRPETAEEARAAVKKELAELIEEAKELGIEIRFAATEEELERLLEEALREADEEEERE
B25: FBXL12_hotspot_9_121 (protein)
chain: RIVVIRQFIESEEEVGPTVRRAVAYARAAADAGWRVIIVISAASPEVAEAARRVLEEELGEEVAELRARGARIVVTSSREEAERKKAELLEAALAEEDAA
B26: FBXL12_hotspot_9_124 (protein)
chain: MHVIISQYAETEEEARRQIERALEYAKAAAEAGWKVTVIFSASTEELKEFIEELLETEYAEEVAELKAKGVEIHVVETEEEAERLKEEILEEIEEEAEEE
B27: FBXL12_hotspot_9_122 (protein)
chain: RIVVISEFVESPEEVEPVVRRAVEYAEAAAAAGWRVIIVIAAASPEVAEHARRVLEERFGERVARLRAAGARIEVRASREEAERAKRELLEEALAEEDAA
B28: FBXL12_hotspot_9_118 (protein)
chain: RVLVISEYVRSEAEVEPAIARALAYARAAADAGWRVIVVISAASPAIAAHARRLLATRYGEEVAELRARGARIVVRDSRAAAEAEKARLLAEALAAEDAA
B29: FBXL12_hotspot_9_107 (protein)
chain: KTVLVTAYFEKEETVETTLKYAMEIALGLAEAGHKVRVLIGAKNEEILKKAKEILETKLKETVERLKELGVEIIFVSSEEEYEKKKKELLEEMEKEEEEA
B30: FBXL12_hotspot_134_9 (protein)
chain: RTVVVIVSANGVSDAQARAAVDRAETIIAGLRAAGHRVLFVLVLSLADAAVGDALVARARAAAAAHGAEVVAAENVPAADFEAVLAAARARALARLDELE
B31: FBXL12_hotspot_9_123 (protein)
chain: MIVVIRENVKREEDIEPALRRAVAYAEAAAEAGWRVILVFSASSEELKEKAKEILETKLGERVARLKARGARIVVTATEEEAERKKRELLEEALREEDEA
B32: FBXL12_hotspot_9_108 (protein)
chain: MLRILVATVSSLETAGPTIETAAAIARGLVAAGHRVRVIFISANAETGEEMLALARERLGALAAEEGRVTVVLRLAENEEEAEEIKEELLEEALEEVDRA

Target: T1, FBXL12, Q9NXK8
Test: median log2 fold change of GCK-ALFA target abundance (FLAG IP / Myc IP barcode read proportion) (log2 ratio); each designed protein is fused to an ALFA-tag nanobody in HEK293 cells to bring the named protein to FLAG-tagged glucokinase (GCK); Myc marks an untargeted standard; higher = target protein stabilised (more abundant)
Details: target protein: 3xFLAG-MCP-GCK-ALFA reporter; HEK293 landing pad (RPLP)
Experimental: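 LABEL-seq trans screen in HEK293 landing-pad cells. Each de novo designed 100-aa effector handle, binding the indicated effector (E3 ligase, DUB or autophagy protein), is fused to a constant NbALFA target handle and induced with 2 ug/mL doxycycline. A FLAG-MCP-GCK-ALFA target and a Myc-MCP standard reporter were transfected, and after 48 h circRNA barcodes were recovered by anti-FLAG and anti-Myc IP and sequenced. The value is the median across barcodes (at least 3 per design) of log2(FLAG/Myc read-proportion ratio), with the two transfection replicates pooled. Negative values mean degradation and positive values mean stabilisation of the target.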

Q: With B1 as the binder, how does the “median log2 fold change” value read?
A: 0.243

Q: B2 was tested. Which “median log2 fold change” value did it give?
A: -0.0129

Q: B3 was tested. Which “median log2 fold change” value did it give?
A: 0.0901

Q: How did the “median log2 fold change” value turn out when B4 was run?
A: -0.106

Q: With B5 as the binder, how does the “median log2 fold change” value read?
A: -0.0369

Q: Which “median log2 fold change” value does the source give for B6 here?
A: 0.149

Q: For B7, which “median log2 fold change” value is on record?
A: 0.0889

Q: B8 was tested. Which “median log2 fold change” value did it give?
A: 0.0418

Q: For B9, which “median log2 fold change” value is on record?
A: 0.154

Q: Which “median log2 fold change” value does the source give for B10 here?
A: -0.157

Q: For B11, which “median log2 fold change” value is on record?
A: -0.00895

Q: How did the “median log2 fold change” value turn out when B12 was run?
A: 0.108

Q: For B13, which “median log2 fold change” value is on record?
A: -0.24

Q: For B14, which “median log2 fold change” value is on record?
A: -0.276

Q: Which “median log2 fold change” value does the source give for B15 here?
A: -0.133

Q: B16 was tested. Which “median log2 fold change” value did it give?
A: 0.0457

Q: Which “median log2 fold change” value does the source give for B17 here?
A: 0.117

Q: With B18 as the binder, how does the “median log2 fold change” value read?
A: 0.00902

Q: How did the “median log2 fold change” value turn out when B19 was run?
A: -0.315

Q: How did the “median log2 fold change” value turn out when B20 was run?
A: 0.23

Q: B21 was tested. Which “median log2 fold change” value did it give?
A: 0.0101

Q: How did the “median log2 fold change” value turn out when B22 was run?
A: 0.0779

Q: For B23, which “median log2 fold change” value is on record?
A: 0.136

Q: Which “median log2 fold change” value does the source give for B24 here?
A: 0.00127

Q: How did the “median log2 fold change” value turn out when B25 was run?
A: -0.228

Q: Which “median log2 fold change” value does the source give for B26 here?
A: -0.161

Q: With B27 as the binder, how does the “median log2 fold change” value read?
A: 0.0626

Q: For B28, which “median log2 fold change” value is on record?
A: -0.563

Q: Which “median log2 fold change” value does the source give for B29 here?
A: 0.196

Q: How did the “median log2 fold change” value turn out when B30 was run?
A: 0.11

Q: For B31, which “median log2 fold change” value is on record?
A: -0.0307

Q: Which “median log2 fold change” value does the source give for B32 here?
A: -0.0498

Source: the supplement of paper PMC12632987
